42 compounds from article PMC4336329 (PLoS ONE, 2015) can be followed below.

Screen size: about 310,000 compounds; about 2,200 (0.71%) showed an effect of 50% or more. The effect is printed as a negative number. Shown is part of a subset that was picked to be rich in strong results.

The target in the assay is human ether-à-go-go-related gene (hERG) potassium channel (human, UniProt Q12809). Nature of the assay: primary screen, population patch clamp on CHO cells stably expressing hERG; higher = less effect of the substance.
Chain of human ether-à-go-go-related gene (hERG) potassium channel (Q12809 whole entry, looked up): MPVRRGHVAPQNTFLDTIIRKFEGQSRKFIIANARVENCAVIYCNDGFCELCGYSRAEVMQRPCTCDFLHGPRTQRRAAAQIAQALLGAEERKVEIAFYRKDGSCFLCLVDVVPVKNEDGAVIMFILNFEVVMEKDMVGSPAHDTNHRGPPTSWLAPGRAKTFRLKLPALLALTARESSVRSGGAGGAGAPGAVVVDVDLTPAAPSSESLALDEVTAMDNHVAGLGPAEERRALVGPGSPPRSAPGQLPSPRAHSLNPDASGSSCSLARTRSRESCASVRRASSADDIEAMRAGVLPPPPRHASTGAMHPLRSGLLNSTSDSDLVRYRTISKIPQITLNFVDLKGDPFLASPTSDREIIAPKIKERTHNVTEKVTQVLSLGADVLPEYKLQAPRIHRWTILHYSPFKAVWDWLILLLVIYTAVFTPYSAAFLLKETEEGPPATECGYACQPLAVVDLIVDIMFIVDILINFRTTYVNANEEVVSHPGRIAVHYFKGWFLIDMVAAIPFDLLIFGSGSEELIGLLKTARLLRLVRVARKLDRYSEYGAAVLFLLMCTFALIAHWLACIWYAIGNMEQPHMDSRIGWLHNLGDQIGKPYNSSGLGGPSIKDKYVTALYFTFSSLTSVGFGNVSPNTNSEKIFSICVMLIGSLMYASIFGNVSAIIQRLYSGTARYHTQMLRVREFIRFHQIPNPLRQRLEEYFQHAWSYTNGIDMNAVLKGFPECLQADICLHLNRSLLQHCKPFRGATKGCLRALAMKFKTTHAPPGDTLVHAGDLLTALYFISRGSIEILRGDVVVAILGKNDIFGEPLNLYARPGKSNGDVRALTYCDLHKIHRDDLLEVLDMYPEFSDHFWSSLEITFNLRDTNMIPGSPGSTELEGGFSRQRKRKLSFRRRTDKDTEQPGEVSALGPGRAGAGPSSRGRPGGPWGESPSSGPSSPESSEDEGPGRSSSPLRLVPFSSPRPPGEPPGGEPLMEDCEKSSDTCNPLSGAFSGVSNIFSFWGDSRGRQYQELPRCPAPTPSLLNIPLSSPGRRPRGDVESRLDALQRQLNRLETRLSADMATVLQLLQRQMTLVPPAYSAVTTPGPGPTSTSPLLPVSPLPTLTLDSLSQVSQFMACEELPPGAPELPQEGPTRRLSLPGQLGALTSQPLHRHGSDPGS
In the case of `CN(c1ccc(OCC(=O)NCc2cccnc2)cc1)S(=O)(=O)c1ccc(Cl)cc1`, the “hERG current change (%, negative = inhibition) at 1uM” value is reported as -4.28%. As for `CN(C)C1=NC[C@H](Cc2ccccc2)N1CCC1CCCC1`, the figure is -19.7%; as for `CCOc1ccc(C2=CSC3=NCCN23)cc1Cl`, 10.2%. As for `NC(=NCCc1ccc(Cl)cc1)NS(=O)(=O)c1ccccc1`, the figure is 9.74%; as for `COCCNC(=O)c1cccc(OC2CCN(Cc3ccc(F)c(OC)c3)CC2)c1`, 4.26%; as for `O=C(CCc1nnc(CCc2ccccc2)o1)NC(c1cccnc1)C(F)(F)F` (stereo not drawn), -0.569%.

In the case of `CCN1C(=O)c2ccc(C(=O)NCc3ccco3)cc2C1=O`, the “hERG current change (%, negative = inhibition) at 1uM” value was determined as 11%. The same measure for `Cc1cc(Cl)ccc1NC(=O)COC(=O)c1c(C)noc1C`: 7.79%. For the compound `COc1ccc(OCC(=O)N2CCN(C(=O)COc3ccc(Br)cc3)CC2)cc1`, the “hERG current change (%, negative = inhibition) at 1uM” value is reported as -56.9%. The same measure for `Cc1ccc(C)c(/C=C(\C(=O)O)c2ccc(S(=O)(=O)N3CCCCC3)s2)c1`: 6.97%; for `O=C(c1cc2c([nH]c1=O)CCCC2)N1CCc2c([nH]c3ccccc23)C1c1ccccc1F` (stereo not drawn): 7.44%. As for `CCOC(=O)C1(CCOc2ccccc2)CCN(Cc2ccc(NC(C)=O)cc2)CC1`, the figure is -38.6%; as for `CCCc1[nH]n(-c2nc3ccccc3s2)c(=O)c1C=NCC(C)C`, 6.14%.

For the compound `O=c1c(C=NCCN2CCNCC2)c(-c2ccccc2)[nH]n1-c1ccc([N+](=O)[O-])cc1`, the “hERG current change (%, negative = inhibition) at 1uM” value is -31%. As for `COC(=O)c1sc(S(=O)(=O)N2CCC(C(N)=O)CC2)c(C(=O)OC)c1C`, the figure is -10.8%; as for `COc1ccccc1CC(=O)Nc1ccc([N+](=O)[O-])cc1OC`, 8.75%; as for `CCc1cc(=O)oc2cc(C)cc(OC(C)C(=O)NCCCn3ccnc3)c12` (stereo not drawn), 2.72%. The same measure for `CCOC(=O)CSc1nc2c(c(=O)[nH]c(=O)n2C)n1CCCc1ccccc1`: 1.75%. The same measure for `Cc1ccc2nc3nc(NCC4CCCO4)c(C(=O)NC4CCCCC4)cc3c(=O)n2c1` (stereo not drawn): -76.8%. On to `COc1ccc(OC)c(-c2cc(C(=O)NCc3ccc(Cl)cc3)no2)c1`, for which the “hERG current change (%, negative = inhibition) at 1uM” value worked out at 12.1%.

As for `CCOc1ccc(C(=O)C2CCN(C(=O)c3ccc([N+](=O)[O-])cc3)CC2)cc1`, the “hERG current change (%, negative = inhibition) at 1uM” value is reported as -81.1%. As for `COc1cc(OC)cc(C(=O)N2CCN(Cc3ccccc3[N+](=O)[O-])CC2)c1.O=C(O)C(=O)O`, the figure is -7.12%. Turning to `O=C(Cn1nnc2ccccc21)N1CCCCC1`, the “hERG current change (%, negative = inhibition) at 1uM” value was determined as 2.74%. The same measure for `CCOc1ccc(CN2CCN(Cc3nc(C(C)C)cs3)CC2CCO)cc1` (stereo not drawn): -85.5%; for `COc1ccc(C(=O)CCN2CCN(c3ccc(OC)cc3)CC2)cc1`: -74.1%; for `O=C(NC1CCN(Cc2ccccc2)CC1)c1ccc2c(c1)[nH]c(=O)n2Cc1ccc(F)cc1`: 6.14%. On to `CCOC(=O)c1cnc(SC2CC(=O)N(c3cccc(OC)c3)C2=O)nc1N` (stereo not drawn), for which the “hERG current change (%, negative = inhibition) at 1uM” value worked out at 11.3%. The same measure for `Br.O=C(CN1C2=NCCN2c2ccccc21)c1ccc2c(c1)OCO2`: -42.1%; for `COc1cccc2c1OCC/C2=N\NC(=O)COc1ccccc1C`: -13.9%; for `O=C(CN1CCN(CCC(=O)Nc2ccccc2F)CC1)Nc1ccc(Cl)cc1`: -84.3%. The same measure for `CCC(=O)Nc1ccc(S(=O)(=O)Nc2cccc(C)c2)cc1OC`: 6.57%.

With `CCN1CCN(c2nc(-c3cccs3)nc3ccccc23)CC1`, the “hERG current change (%, negative = inhibition) at 1uM” value was -66.2%. As for `CCOC(=O)C1(CCOc2ccccc2)CCN(Cc2cc(OC)cc(OC)c2)CC1`, the figure is -61.5%. Turning to `CCCNC(=O)C(Cc1ccc(F)cc1)NC(=O)c1ccc(C#N)cc1` (stereo not drawn), the “hERG current change (%, negative = inhibition) at 1uM” value was -17.5%. For `CC1CCc2c(sc3ncnc(NCCN4CCOCC4)c23)C1` (stereo not drawn), the “hERG current change (%, negative = inhibition) at 1uM” value is -13.1%.

On to `CCOC(=O)CSc1nc2cc(C(=O)NCC3CCCO3)ccc2c(=O)n1Cc1ccco1` (stereo not drawn), for which the “hERG current change (%, negative = inhibition) at 1uM” value is -18.2%. In the case of `O=C(Nc1nnc(-c2ccccc2)s1)c1ccccc1F`, the “hERG current change (%, negative = inhibition) at 1uM” value is reported as 13.3%. The same measure for `COc1cc(C2NC(=O)C(C#N)=C(S)N2c2ccc(C)cc2)ccc1OC(C)C` (stereo not drawn): 9.81%; for `Cc1cccc(NC(=O)/C(=C\c2cccs2)NC(=O)c2ccccc2)c1`: -65.1%; for `C=CCOc1cccc(C(=O)N2CCC(CCC(=O)NC3CC3)CC2)c1`: 12.6%. For the compound `CC12CCC(=O)N1C(C(=O)Nc1cccc(S(=O)(=O)N3CCCCCC3)c1)CS2` (stereo not drawn), the “hERG current change (%, negative = inhibition) at 1uM” value was found to be -29.7%. The same measure for `COc1cc(N(Cc2ccccc2)Cc2ccccc2)c2ncn(C(C)C)c2c1`: 8.78%.
